Measured values: PMC4336329 (PLoS ONE, 2015)
Among all 310,000 compounds or so, about 14,000 (4.5%) showed an effect of 50% or more. Effects have a minus sign here. Shown is part of a subset that was picked to be rich in strong results.

biological target: human ether-à-go-go-related gene (hERG) potassium channel (human, UniProt Q12809); assay: primary screen, population patch clamp on CHO cells stably expressing hERG; higher = less effect of the substance
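Note: peak tail current of the secondary pulse compared with the same well before compound.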

human ether-à-go-go-related gene (hERG) potassium channel, sequence (Q12809 whole entry, looked up): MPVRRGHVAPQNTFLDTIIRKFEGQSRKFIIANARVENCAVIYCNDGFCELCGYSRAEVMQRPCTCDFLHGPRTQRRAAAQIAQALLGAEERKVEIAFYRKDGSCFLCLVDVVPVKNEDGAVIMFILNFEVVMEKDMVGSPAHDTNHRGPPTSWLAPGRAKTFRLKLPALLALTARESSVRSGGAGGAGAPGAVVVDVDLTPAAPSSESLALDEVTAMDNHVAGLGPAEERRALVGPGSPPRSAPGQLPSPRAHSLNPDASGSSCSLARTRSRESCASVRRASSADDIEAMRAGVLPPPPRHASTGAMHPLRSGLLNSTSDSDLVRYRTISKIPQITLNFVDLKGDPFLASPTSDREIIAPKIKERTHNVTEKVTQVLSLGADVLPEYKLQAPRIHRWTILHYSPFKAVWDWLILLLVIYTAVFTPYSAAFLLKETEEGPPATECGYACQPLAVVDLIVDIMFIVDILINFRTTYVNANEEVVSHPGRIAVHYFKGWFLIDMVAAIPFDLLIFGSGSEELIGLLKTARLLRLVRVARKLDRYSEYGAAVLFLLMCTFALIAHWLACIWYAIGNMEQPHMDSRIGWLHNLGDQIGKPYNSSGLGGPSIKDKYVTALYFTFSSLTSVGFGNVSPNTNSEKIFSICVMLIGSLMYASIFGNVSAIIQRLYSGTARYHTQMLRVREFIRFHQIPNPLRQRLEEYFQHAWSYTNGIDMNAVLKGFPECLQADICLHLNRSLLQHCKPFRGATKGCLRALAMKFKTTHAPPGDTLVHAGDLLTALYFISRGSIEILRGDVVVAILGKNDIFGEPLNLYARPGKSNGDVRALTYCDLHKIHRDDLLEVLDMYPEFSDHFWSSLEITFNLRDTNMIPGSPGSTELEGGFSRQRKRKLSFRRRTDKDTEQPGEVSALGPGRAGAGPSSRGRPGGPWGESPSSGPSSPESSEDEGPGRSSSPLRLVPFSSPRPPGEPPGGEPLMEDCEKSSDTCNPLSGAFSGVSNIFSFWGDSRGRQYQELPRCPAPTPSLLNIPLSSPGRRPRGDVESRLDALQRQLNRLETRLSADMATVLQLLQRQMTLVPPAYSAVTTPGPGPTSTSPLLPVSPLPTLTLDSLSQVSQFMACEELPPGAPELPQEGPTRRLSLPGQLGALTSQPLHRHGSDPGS

Row | Compound | hERG current change (%, negative = inhibition) at 10uM [%]
1 | COc1ccc(C2=NC(CO)(CO)CO2)cc1 | 19
2 | O=C(CNC(=O)c1cccc(OC(F)F)c1)OCc1cc(=O)n2cc(Br)ccc2n1 | -55.2
3 | Cc1ccc(NC(=S)N(C)C)cc1C | -4.6
4 | CCN(CC)S(=O)(=O)c1ccc2c(c1)nc(SC(C)C(N)=O)n2-c1ccc(OC)cc1 (centres unmarked) | -51.7
5 | O=C1OC(c2ccc(Cl)cc2)=N/C1=C\N1CC2CC(C1)c1cccc(=O)n1C2 (centres unmarked) | -72
6 | COc1ccccc1/C=C/C=N/n1c(-c2ccc(F)cc2)n[nH]c1=S | 6.25
7 | CCN(CC(=O)NCc1cccs1)C(=O)c1ccc(S(=O)(=O)Nc2ccccc2Cl)cc1 | -26.8
8 | CCn1c(SCC(=O)Nc2ccc(OC)cc2)nnc1-c1ccco1 | -22.3
9 | COc1ccc(-c2cc(C(=O)NCCCN3CCCC3=O)c3ccccc3n2)cc1 | -12
10 | CSc1ccc(/C=N/NC(=O)CN2CCN(Cc3ccc(C)cc3)CC2)cc1 | -63.2
11 | NS(=O)(=O)c1cccc(NC(=O)Cc2ccc(Cl)c(Cl)c2)c1 | 6.09
12 | COc1cccc(C(=O)NC23CC4CC(CC(C4)C2)C3)c1 | 2.17
13 | O=C(NCc1cccc(Cl)c1)c1cccc(S(=O)(=O)N2CCCCC2)c1 | 7.08
14 | CCCN(CCC)CCCNC(=O)c1ccc(CS(=O)(=O)c2c(Cl)cccc2Cl)o1 | -73.1
15 | NC(=O)c1ccc(NC(=O)CCCc2nc(-c3ccccc3Cl)no2)cc1 | 18.4
16 | O=C(O)CSc1nnc(-c2cccs2)n1-c1ccc(Cl)cc1 | -6.94
17 | CSc1ccc(NC(=O)CC(C)=O)cc1 | -21.3
18 | CSc1nnc(-c2ccco2)c(-c2ccco2)n1 | 2.75
19 | CCC1=NN2C(=N)/C(=C/c3ccc(OS(=O)(=O)c4ccccc4)cc3)C(=O)N=C2S1 | -3.25
20 | COc1ccc(OC)c2sc(NC(=O)c3ccc(S(=O)(=O)N4CCOCC4)cc3)nc12 | -2.05
21 | COc1cc(COCC(O)CN2CCN(Cc3ccc4c(c3)OCO4)CC2)cc(OC)c1OC.Cl (centres unmarked) | -0.319

Row | Compound | hERG current change (%, negative = inhibition) at 10uM [%]
22 | Cc1cc(C)n(-c2cccc(CN3CCC(CO)(Cc4ccccc4)CC3)c2)n1 | -58.1
23 | COc1ccc(C(=O)N2CCC(O)(c3ccc(F)cc3)CC2)cc1OC | -38.6
24 | Cc1nc(NC(=O)C(Cl)Cl)sc1C(=O)N(C)C | 5.44
25 | Cc1ccccc1N1CCN(S(=O)(=O)c2ccccc2)CC1 | 0.732
26 | O=C(CN(Cc1ccco1)C(=O)c1ccc(Cl)cc1)Nc1c(Cl)cc(Cl)cc1Cl | 7.76
27 | COc1ccc(CCNC(=O)CS(=O)(=O)Cc2nc(-c3ccccc3Cl)oc2C)cc1OC | -3.23
28 | CCCN1CCC(=O)N([C@H](CSc2ccccc2)c2ccccc2)CC1 | -77.2
29 | Cc1cc2nc(-c3ccc(SCC(=O)Nc4ccc5c(c4)OCCO5)nc3)[nH]c2cc1C | 2.26
30 | COc1ccc(C(=O)NC(C)c2ccncc2)cc1S(=O)(=O)N(C)Cc1ccccc1 (centres unmarked) | -61
31 | Cc1ccc(S(=O)(=O)N(C)c2c(C)ccc(S(N)(=O)=O)c2C)cc1 | -10.9
32 | CCc1ccccc1N(C(C)=O)c1nc(CCl)cs1 | 6.77
33 | CS(=O)(=O)c1ccc2nc(NC(=O)CN3CCN(Cc4ccccc4)CC3)sc2c1 | -39.8
34 | Cc1ccc2nc(N(CCCN(C)C)C(=O)CN3C(=O)c4ccccc4C3=O)sc2c1.Cl | -47.5
35 | CCN(CC)C(=O)C1CCCN(Cc2ccc3ccccc3c2)C1 (centres unmarked) | -19
36 | Cc1cccc(NC(=O)c2ccccc2OCC(=O)N2CCOCC2)c1C | -6.62
37 | NS(=O)(=O)c1cc2c(cc1Cl)NC(C(Cl)Cl)NS2(=O)=O (centres unmarked) | 20.2
38 | CC(C)[C@H](Nc1ccc(C(F)(F)F)cc1[N+](=O)[O-])C(=O)O.[Cl-] | 20
39 | Nc1nc(CN2CCN(c3ccccc3)CC2)nc(Nc2ccc(Cl)cc2)n1 | -76
40 | CCCC1C(=O)Nc2ccccc2N1C(=O)c1cccc(C)c1 (centres unmarked) | 2.13
41 | Cc1cc(NC(=O)CSc2nnc(-c3ccco3)n2Cc2ccccc2)no1 | -44.3
42 | O=C(CN1C(=O)COCC1=O)N1CCOCC1 | 3.2

Row | Compound | hERG current change (%, negative = inhibition) at 10uM [%]
43 | Cc1ccccc1NC(=O)CSc1nc(N)c(C#N)cc1C#N | 0.675
44 | Cc1ccc(-c2csc3nc4c5ccccc5c(NCCCN5CCOCC5)nn4c(=O)c23)cc1 | 2.7
45 | CCOC(=O)N1CCN(c2ccc(F)cc2[N+](=O)[O-])CC1 | -10.5
46 | Cc1ccccc1NC(=S)N(CCCN1CCC(C)CC1)Cc1ccco1 | -47.9
47 | O=C(Cc1ccccc1)NNc1c2ccccc2nc2ccccc12 | 12.3
48 | Cc1cccc(Nc2ccc(C(=O)N3CCOCC3)cn2)c1 | 10.7
49 | COc1ccc(-c2csc3nc(-c4ccccc4F)oc(=O)c23)cc1OC | -3.61
50 | C[C@@H]1CN(C(=O)c2cc(COc3cccc(C(F)(F)F)c3)on2)C[C@H](C)O1 | 8.11
51 | CC(=O)c1ccc(OCC(=O)NCC2(N3CCCCC3)CCCCC2)cc1 | 4.71
52 | CCc1ccc(OCC(=O)NNC(=O)c2c(CC)noc2C)cc1 | 10.8
53 | CCN(Cc1ccccc1)C(=O)C(C)OC(=O)c1cc(S(=O)(=O)Nc2c(C)n(C)n(-c3ccccc3)c2=O)ccc1C (centres unmarked) | -19.3
54 | COc1ccc(NC(=O)/C(=C\c2ccc(OS(=O)(=O)c3ccc(C)cc3)cc2)NC(=O)c2ccccc2)cc1 | 17.1
55 | COc1ccccc1NC(=O)c1ccc(-n2cccn2)nc1 | 3.91
56 | COc1ccccc1N/C(=N/S(=O)(=O)c1ccc(C)cc1)c1ccccc1 | -31
57 | COc1ccc(NC(=O)N2CCC(C(=O)c3ccc(F)cc3)CC2)cc1 | -18.6
58 | CCOP(=O)(c1ccccc1)c1nc(-c2ccc(F)cc2)oc1N1CCCCC1 (centres unmarked) | -56.6
59 | O=c1c2cc(NC(=S)N3CCCC3)ccc2nc2n1CCCCC2 | -28
60 | Cc1cccc(N=CC=C2OC(C)(C)C(C)(C)O2)c1 | 3.43
61 | CS(=O)(=O)N1CCC(C(=O)Nc2cccc(F)c2)CC1 | 15.2
62 | COc1ccc(CN2CCCC(CNC(=O)c3ccc(F)cc3)C2)cc1OC (centres unmarked) | -70.6
